ssDAF12 agonist – activates DAF-12 receptor from parasite S. stercoralis; HEK293 ssDAF-12/GRIP1 lit1-tk-luc reporter, luminescence; % of 3 µM dafachronic acid response; activation, % at 6.8 µM; actives 1% (n = 370,000); AID 652126;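 active = activation above the mean over all tested compounds plus 3 SD, cut at about 0.9% in these data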;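 note: 0% = DMSO-only wells and 100% = 3 µM delta7-dafachronic acid wells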
Wee1 stabilizer – human Wee1 degradation inhibition, primary screen. P30291. HeLa Luc-Wee1K328M stability, luciferase luminescence; 100% = proteasome inhibitor MG132 effect. reporter increase, % at 5 µM. actives 1.2% (n = 220,000). AID 1321;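 active = activation above the mean of all tested compounds plus 3 SD, set per screening run, cut at about 8.8% in these data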;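 note: cells exposed to compound for 20 h before luminescence read; 0% = DMSO alone and 100% = MG132 at 30 µM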
DAX1 inh-1 – NR0B1 (DAX1) inhibition; actives 0.99% (n = 340,000); HEK293 Gal4-DAX1 luciferase reporter, luminescence; P51843; inhibition, % at 6.75 µM;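 active = inhibition above the mean over all tested compounds plus 3 SD, cut at about 4.2% in these data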;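 note: 0% = DAX1-transfected cells with DMSO and 100% = empty-vector control cells with DMSO; inhibition shows as a rise in luminescence from relieved DAX1 repression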
Target sequence (P51843 207-470 limits assumed): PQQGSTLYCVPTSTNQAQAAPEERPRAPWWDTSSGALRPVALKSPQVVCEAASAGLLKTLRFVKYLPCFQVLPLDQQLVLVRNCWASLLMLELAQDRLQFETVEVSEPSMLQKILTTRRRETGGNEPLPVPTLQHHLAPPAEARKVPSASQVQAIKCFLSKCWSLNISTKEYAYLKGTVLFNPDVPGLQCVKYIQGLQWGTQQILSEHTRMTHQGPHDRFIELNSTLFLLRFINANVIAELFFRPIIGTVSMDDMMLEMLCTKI
DAX1 inh-2 – blocks DAX1 repression of SF-1 activated StAR promoter; HEK293T StAR-luciferase reporter, SF-1/DAX-1 repression relief; inhibition, % at 6.8 µM; actives 1.1% (n = 370,000);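 active = inhibition above the mean over all tested compounds plus 3 SD, cut at about 3.6% in these data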;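 note: 0% = DAX-1 cells with DMSO and 100% = cells lacking DAX-1 with DMSO; higher inhibition means more luminescence from relief of DAX-1 repression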
hgDAF12 agonist – activates the H. glycines DAF-12 receptor ligand-binding domain. actives 1.8% (n = 370,000). HEK293 GAL4-hgDAF12 UAS-luciferase reporter, agonist luminescence; normalized to butyrate control. activation, % at 6.8 µM;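 active = activation above a cutoff set at the mean of all screened compounds plus 3 SD, cut at about 10% in these data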;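 note: 0% = DMSO wells and 100% = sodium butyrate wells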
hcDAF12 agonist – H. contortus DAF-12 activation, primary screen | HEK293 hcDAF-12 lit1-tk-luc reporter, luminescence; 0% DMSO, 100% Δ7-dafachronic acid | activation, % at 6.8 µM | actives 1.4% (n = 370,000) | AID 652067;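 active = activation above the mean of all tested compounds plus 3 SD, cut at about 5.5% in these data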;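 note: 100% = response to 3 µM Δ7-dafachronic acid high control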
* = called active by the depositor; x = no result shown. This is a sample that favours compounds with a hit; in the whole collection about 4.6% have one here.

SMILES	ssDAF12 agonist	Wee1 stabilizer	DAX1 inh-1	DAX1 inh-2	hgDAF12 agonist	hcDAF12 agonist
CCNC1CCS(=O)(=O)C1 (centres undefined)	0	0	4	0	-2	-1
CCOc1ccc(-c2cn3ccccc3n2)cc1[N+](=O)[O-]	0	5	2	1	11*	1
CN(CCCNC(=O)c1cn(C)c2ccc(S(=O)(=O)N(C)C)cc2c1=O)c1ccccc1	0	-2	5.3*	-2	1	-1
C/C(=N\NC(=O)c1nn(C)cc1Br)c1cccc(NC(=O)C2CCCC2)c1	0	-2	2	2	11*	1
NS(=O)(=O)c1ccc(NC(=O)CCCCC(=O)Nc2ccc(S(N)(=O)=O)cc2)cc1	-1	x	4.4*	0	-1	-1
C=CCc1ccc(OCCCCOc2ccc(C(=O)O)cc2)c(OC)c1	3.8*	0	x	0	2	-2
COCCCN(C(=S)Nc1cc(C)cc(C)c1)C(C)c1ccncc1 (centres undefined)	0.9*	-2	-1	0	-2	-1
Cc1ccc2c(c1)/C(=C/c1ccco1)C(=O)N2	-2	-1	5.1*	-1	0	0
CN1C(=C2C(=O)OC(C)(C)OC2=O)Sc2ccccc21	-1	8.8*	3	2	8	2
CC1CCCCC12NC(=O)N(CC(=O)N1CCN(S(=O)(=O)c3ccc(Cl)s3)CC1)C2=O (centres undefined)	-1	x	1	-1	2	-1
COc1ccc(F)c(CN(C)CC2CCCN(CCc3ccc(F)cc3)C2)c1 (centres undefined)	-1	x	4.5*	0	0	0
COc1cccc(C(=O)Nc2nnc(C3CCCO3)s2)c1 (centres undefined)	1.0*	1	2	2	9	2
Cc1ccnc2nc(C(=O)Nc3nc(-c4ccccn4)cs3)nn12	-1	-1	8.3*	0	-1	-1
Fc1ccc(/C=N/Nc2nc3ccccc3[nH]2)cc1F	-2	-2	4	1	5	1
O=C(N/N=C/c1ccncc1)c1ccccn1	0	x	2	1	6	1
Cc1ccc(N(C)S(=O)(=O)c2cc(-c3cnc(C4CC4)o3)ccc2C)cc1	-1	x	1	2	3	1
CC(S(=O)(=O)c1ccccc1)S(=O)(=O)c1ccccc1	-1	x	5.0*	0	-3	-1
N#Cc1ccccc1OCC(=O)NCC1(N2CCCCC2)CCCCC1	1.5*	0	0	1	9	3
CCCCCCCCN1CN2Cc3cc(OC)ccc3C2CS1(=O)=O (centres undefined)	-1	x	x	0	0	0
Clc1nc(NC2CCCCC2)c2cn[nH]c2n1	-1	x	0	-1	-3	-2
C=CCN=C1NC(CCc2ccccc2)C(C(=O)OC)=C(C)N1Cc1cccc(C(F)(F)F)c1 (centres undefined)	1.5*	x	x	-1	-1	5
CCCC/C=C1/[C@@H](c2ccc(Cl)cc2)N(Cc2ccc3c(c2)OCO3)C2=N[C@@H](c3ccccc3)CC(=O)N21	-1	x	x	0	0	-2
COc1ccc(N=Cc2nc(-c3ccccc3)oc2OC(C)=O)cc1	-1	1	0	1	-1	0
O=C(C(=O)N1CCCN(Cc2ccc(F)cc2)CC1)c1ccccc1	-1	x	x	0	-1	-2
C[C@@H]1CCCCCCCCC(=O)OCCN(C(=O)OC(C)(C)C)[C@H](C)CCCCCCCCC(=O)OCCN(C(=O)OC(C)(C)C)[C@H](C)CCCCCCCCC(=O)OCCN(C(=O)OC(C)(C)C)[C@H](C)CCCCCCCCC(=O)OCCN1C(=O)OC(C)(C)C	0	x	1	1	6	-2
SMILES	ssDAF12 agonist	Wee1 stabilizer	DAX1 inh-1	DAX1 inh-2	hgDAF12 agonist	hcDAF12 agonist
O=C(N/N=C/c1ccccn1)c1cccs1	1.5*	2	4	0	9	4
CCCOc1ccc(C(C)=O)cc1CSCCC#N	-1	0	0	-1	-2	0
CCCCC/C=C/C1=CC(=O)C[C@H](c2ccc(OC)c(OC)c2)C1	-1	x	-1	-1	-4	-1
O=C(Nc1cccc2ccccc12)c1ccccc1	0	0	2	2	10	5.6*
CCCc1[nH]n(-c2ccc(F)cc2)c(=O)c1C=NCC1CCCO1 (centres undefined)	-2	-1	0	-1	1	0
COc1ccc(S(=O)(=O)N(C)C[C@@H]2OCc3cn(nn3)CCCC(=O)N([C@H](C)CO)C[C@H]2C)cc1	-1	x	x	3.7*	0	1
C/C(=N\NC(=O)c1cc(Br)ccc1O)c1cccs1	-1	1	2	2	7	3
CC1(C(=O)NS(=O)(=O)c2ccccc2Cl)CCN1C(=O)C1(c2ccccc2)CC1 (centres undefined)	-1	x	x	1	-2	-1
Cc1ccc(C(=O)NC(=S)Nc2ccccc2N2CCCC2)cc1[N+](=O)[O-]	1.4*	2	1	-1	-1	1
N/C(=N\OC(=O)Cc1ccc(Cl)cc1)c1ccccn1	-1	3	1	0	9	3
COc1ccc(C(=O)/C=C/Nc2ccc(C)cn2)cc1OC	0	3	2	4.0*	10	3
O=C(O)c1ccc(-c2nnc(-c3ccc([N+](=O)[O-])cc3)o2)cc1	-1	x	0	0	1	0
CCCCN(C)C(=O)Cn1c(=O)oc2cc(S(=O)(=O)N3CC(C)CC(C)C3)ccc21 (centres undefined)	-2	3	5.7*	0	-2	-1
Cc1ccc(S(=O)(=O)Nc2nc(C)cc(NN)n2)cc1	-1	2	-3	0	-3	1
O=C(O)CCCC(=O)N1CC(=O)Nc2ccccc21	0	9.1*	0	0	-2	-1
CC(C)Cc1cc(CN2CCCC(CO)(Cc3cccc(Cl)c3)C2)[nH]n1 (centres undefined)	-1	-2	-2	0	-1	0
COc1ccccc1C=NNC(=O)CSc1nc2ccccc2n1Cc1ccc(Cl)cc1	-2	x	x	0	-1	1
Cc1nnc(-c2cccc(C(F)(F)F)c2)nc1N1CCOCC1	-2	-1	-1	4.3*	1	1
COC(=O)c1ccc2nc(C3CCCCC3)c(Cc3ccccc3)n2c1	0	x	x	1	3	5.9*
COc1ccc2cc(CO)n(C)c2c1	-1	x	-1	0	-1	2
CCc1ccc(-c2csc(NC(=O)C3=COCCO3)n2)cc1	0	x	1	4.2*	5	2
COc1ccc(-n2nnc3c(SC(C(C)=O)C(=O)N(C)C)ncnc32)cc1 (centres undefined)	-1	x	1	0	1	0
O=C1NC(c2ccccc2)=N/C1=C/c1ccco1	1.0*	2	2	2	9	3
CCCS(=O)(=O)NC(=O)C1(C)CCN(C(=O)c2cncc(Br)c2)C1 (centres undefined)	-1	x	x	1	-2	-1
CCN(CC)C(=O)CCCSc1nnc(Nc2ccccc2F)s1	-1	8	0	1	13*	2
O=C(Nc1cccc2ccccc12)c1ccc([N+](=O)[O-])cc1	-1	x	-1	0	1	-2

Compound activity (PubChem BioAssay)
